Screening data deposited in PubChem BioAssay by National Center for Advancing Translational Sciences (NCATS).
HCMV inh – qHTS Assay for inhibitors of the human cytomegalovirus (HCMV); AID 1259415, 2018; activity change, negative = inhibition, % at 57.5 µM; hit rate 4.5% among 410,000; HFF cells, HCMV-luciferase reporter, 72 h; active compounds read low; in the data active = activity change below about -60%; inconclusive = no clear call, values can overlap the other calls; inactive = above about -39%
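Compounds were evaluated in HFFs infected with an HCMV luciferase reporter virus (MOI 1 PFU/cell). Luciferase in lysates collected 72 h post infection served as the replication measure.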
FMDV inh – High Throughput Screening for Foot and Mouth Disease Virus Antivirals | Potency, µM (doses to about 57.9 µM), without a hit: at the highest dose activity change, negative = inhibition, usual class: inhibitors | AID 1159524, 2015 | hit rate 1.2% among 410,000 | FMDV antiviral cell-based qHTS; calls by dose curve; tested in HEK293T cells; also: read-out not given here; potency is read from the fitted curve at half-maximal effect; nearly all actives have a fitted effect of over 45% in size
Lassa entry inh – qHTS for Inhibitors of binding or entry into cells for Lassa Virus. Lassa virus pseudotype entry inhibition, cell reporter. Potency, µM (titrated, usually from 37.9 µM), inactives show top-dose activity change, negative = inhibition, most hits filed as inhibitors. hit rate 1.2% among 300,000. AID 540256, 2011; calls by dose curve; tested in HEK293 cells; also: potency is read from the fitted curve at half-maximal effect; nearly all actives have a fitted effect of over 50% in size
Vaccinia Venus – qHTS for Stage-Specific Inhibitors of Vaccinia Orthopoxvirus: Venus Reporter Primary qHTS | Potency, µM (titrated, usually from 36.5 µM), without a hit: top-dose activity change, negative = inhibition, usual class: inhibitors | Vaccinia virus Venus reporter expression, fluorescence | hit rate 0.46% among 330,000 | AID 720580, 2013; calls by dose curve; tested in A549 cells; also: potency is read from the fitted curve at half-maximal effect; nearly all actives have a fitted effect of over 30% in size
Vaccinia mCherry – qHTS for Stage-Specific Inhibitors of Vaccinia Orthopoxvirus: mCherry Reporter Primary qHTS | hit rate 0.63% among 310,000 | Vaccinia virus mCherry reporter infection, fluorescence | AID 720579, 2013 | Potency, µM (titrated, usually from 36.5 µM), without a hit: top-dose activity change, negative = inhibition, usual class: inhibitors; calls by dose curve; tested in A549 cells; also: potency is read from the fitted curve at half-maximal effect; nearly all actives have a fitted effect of over 35% in size
MARV entry inh – qHTS for inhibitors of binding or entry into cells for Marburg Virus. Marburg virus pseudotyped entry inhibition, cell reporter. Potency, µM (doses to about 37.8 µM), for the others: top-dose activity change, negative = inhibition, hits mostly inhibitors. AID 540276, 2011. hit rate 1.8% among 300,000; calls by dose curve; tested in HEK293 cells; also: potency is read from the fitted curve at half-maximal effect
Active calls of the source: *; i = inactive; ? = inconclusive; . = not tested or not shown; [ ] = remark or other dose. A selection: hits, their analogues and other compounds. The true share with any hit is near 6.5%. % is scaled to controls: 0 for no effect and ±100 for the full control effect.

SMILES	HCMV inh	FMDV inh	Lassa entry inh	Vaccinia Venus	Vaccinia mCherry	MARV entry inh
O=C(N/N=C/c1ccc2cccc(OCc3ccccc3)c2n1)c1ccc(Br)cc1	-22.8	?	?	?	-14.9%	16.4µM*
CCOc1ccc(-n2c(=O)c3ccccc3c3ccccc3c2=O)cc1	56.3	?	-20.5%	-10.7%	?	-25.2%[46.1 µM]
COc1cc(NC(=O)CN2C(=O)C(=O)N(C3CCCC3)C2=O)cc(OC)c1	-99.3*	-15.2%	.	.	.	.
COc1ccc2c(CNCCc3ccccc3)c(C(=O)O)n(Cc3cccc(F)c3)c2c1	35.5	3.5%	?	-6.0%	-10.8%	.
COc1ccccc1C(=O)NC(C)c1cccc2ccccc12 (configuration not stated)	-25.2	0.0%	-16.9%	-16.1%	i	?
Cc1cc(N2CCCCC2)nc2ccc(NC(=O)/C=C/c3ccccc3OC(C)C)cc12	-12.0	11.8%	-20.7%[46.1 µM]	-19.3%	-21.0%	?
Cn1nccc1C(=O)NCc1ccc2c(c1)CCN2C(=O)c1ccc(Cl)cc1	-15.4	1.4%	?	-12.6%	-12.3%	.
Cc1cc(C)nc(N/N=C/c2cc(C)n(CC(F)(F)F)c2C)n1	-74.7*	17.5%	?	.	.	-24.8%
CCCCSP1(=S)NCCCN1	-12.5	-1.4%	-15.9%	10.1%	.	12.4%
CN1C(=O)C2C[C@@]3(Br)c4ccccc4N(OOSc4ccccc4)[C@H]3N2C(=O)[C@@H]1Cc1ccccc1 (some centres not stated)	-71.2*	-4.2%	.	-20.6%	-5.8%	.
CN(Cc1ccccc1)C(=O)c1ccc(NC(=O)Cc2cccc(NC(=O)C3CCCN(C(=O)CCc4ccccc4)C3)c2)cc1 (configuration not stated)	-68.4*	?	.	?	-13.8%	.
Cc1ccc(Nc2nc(NCc3ccccc3)nc3ccsc23)c(C)c1	-62.0*	?	.	?	?	.
c1ccc2c(C[C@@H]3CNCCN3CC3CCCCC3)cccc2c1	-63.0*	-16.7%	.	?	?	.
O=C(CSc1n[nH]c(=O)[nH]c1=O)c1cccc([N+](=O)[O-])c1	?	-9.3%	.	.	.	.
CC(C)CN=c1cc(-c2ccccc2)oc2ccc(Cl)cc12	20.3	10.9%	?	-24.5%	.	17.8µM*
COc1ccccc1CNC(=O)c1c(N)n(CCCN2CCOCC2)c2nc3ccccc3nc12	-29.7	-8.4%	25.6%[14.3 µM]	?	12.6µM*	?
NC(=S)N=Nc1c(O)n(Cc2ccc(F)cc2)c2ccccc12	-30.5	?	.	.	.	.
Cc1nc2ccc(NS(=O)(=O)c3ccc(Br)cc3)cc2s1	-60.0*	-4.8%	.	.	.	.
COc1ccc(-n2c(=O)c3c(c4cc(OC)ccc4n3C)n(CC(=O)N3CCCC3)c2=O)cc1	12.1	-3.6%	-0.6%[46.1 µM]	-6.2%	-11.5%	.
Cc1cccc(NC(=O)C(c2ccccc2Cl)N2CCOCC2)c1 (configuration not stated)	38.8	-7.5%	18.2%	-1.0%	-13.1%	3.2%[46.1 µM]
CN(C)c1ccc(/C=C/c2nc3ccccc3c(=O)[nH]2)cc1	25.2	10µM*	.	-15.0%	i	.
Cc1cccc(C(=O)N2CCc3cc(CNC(=O)c4ccc(Br)o4)ccc32)c1	-66.6*	6.1%	?	-27.3%	-26.0%	.
O=C(Nc1ccc(Nc2ccccc2)cc1)c1ccco1	-63.7*	30.6%	-25.9%	-13.0%	-18.6%	?
Cc1ccc(NC(=O)c2ccco2)c(OCc2cc(=O)n3cc(C)sc3n2)c1	-34.3	-18.2%	28.2%[46.1 µM]	-9.0%	-18.3%	.
CCOC(=O)c1cccc(NC(=O)NCc2ccc3c(c2)CCN3C(=O)c2ccccc2)c1	?	39.8µM*	?	?	?	.
SMILES	HCMV inh	FMDV inh	Lassa entry inh	Vaccinia Venus	Vaccinia mCherry	MARV entry inh
CCOc1ccc(NC(=O)CN(C)C(=O)c2ccccc2CCc2ccccc2)cc1OCC	-18.8	-23.4%	-5.0%	-22.9%	-20.8%	-25.9%[46.1 µM]
Cc1ccc(Cl)cc1N1CCN(C(=O)C2CCCN(Cc3nc(-c4cccc(Cl)c4)oc3C)C2)CC1 (configuration not stated)	-69.2*	?	-5.1%[46.1 µM]	-9.0%	i	-17.8%[46.1 µM]
CN(CCO)c1nc(-c2cccs2)nc2ccccc12	.	.	.	-8.1%	-11.8%	.
CNc1ccc(/C=C2\C=Cc3ccccc32)cc1Cl	.	.	.	-15.3%	-23.1%	.
CN1CC(=O)N(CC(=O)NCc2ccc3c(c2)OCO3)C1=O	-102.0*	1.4%	20.8%	-8.7%	i	7.4%
CC(C)=CCC/C(C)=C/CO/N=C1\C[C@@H](O)[C@@H](O)[C@@H]2[C@@H]3C(=O)N(C[C@@H]4CCCO4)C(=O)[C@@H]3CC[C@@H]12	.	.	.	.	.	21.6%[14.2 µM]
C[C@@H](NC(=O)c1[nH]cnc1C(=O)Nc1ccc(Cl)cc1)c1ccccc1	-70.5*	-4.0%	.	?	?	.
COc1ccc(-n2c(N)c(C(=O)NCc3ccco3)c3nc4ccccc4nc32)cc1OC	-81.0*	-9.5%	-3.5%	-9.3%	?	-17.2%[46.1 µM]
Nc1cc(S(=O)(=O)N2CCCCC2)ccc1Oc1ccc(Cl)cc1	-65.9*	?	-26.4%	.	.	?
CCCSP1(=S)NCCCO1 (configuration not stated)	-101.0*	-7.8%	-6.2%	-14.4%	.	-2.0%
Cc1cccc(C(=O)N2CCc3cc(CNC(=O)c4ccnn4C)ccc32)c1	3.8	20µM*	?	-13.3%	i	.
CCOC(=O)C1(Cc2ccccc2)CCCN(CCCn2cccn2)C1 (configuration not stated)	-29.7	4.8%	?	-8.1%	-11.8%	5.9%[46.1 µM]
Cc1ccc(C(=O)CCC(=O)Nc2ccc(Cl)c(S(=O)(=O)Nc3cccc(Cl)c3)c2)cc1	-0.2	28.0%	?	-19.9%	-6.5%	-12.8%
Cc1cccc(-n2c(C)nc3ccccc3c2=O)c1C	-76.4*	-24.6%	-0.5%	-2.4%	-7.8%	4.2%[46.1 µM]
COc1ccc(NS(=O)(=O)c2ccc(C(=O)N3CCN(Cc4ccccc4)CC3)cc2)cc1	-31.3	?	.	-26.3%	-21.6%	.
Cc1ccccc1-n1c(/C=C/c2ccc(N(C)C)cc2)nc2ccccc2c1=O	-82.2*	-26.4%	?	9.9%	-13.9%	.
O=C(O)CCCCCn1c(O)c(C=C2N=c3ccccc3=N2)sc1=S	-80.1*	-6.1%	-0.2%	-20.0%	-18.0%	?
CCOC(=O)c1c(/N=C/N(C)C)sc(/C=N/Nc2ccccc2)c1-c1ccccc1	2.5	-19.2%	-4.1%	.	.	18.3µM*
